A selection: hits, their analogues and other compounds. The true share with any hit is near 9.7%.
WNV protease inh = inhibitors of WNV NS2B-NS3 protease, primary screen, biochemical, fluorogenic substrate; AID 577, 2007; fluorogenic substrate Ex360/Em465; stronger effect = lower value; Genome polyprotein (West Nile virus), P06935; z-score (no concentration beside the values); 0.18% of 65,000 active; in the data active means z-score below about -3
Target sequence (P06935 1371-1501 limits assumed): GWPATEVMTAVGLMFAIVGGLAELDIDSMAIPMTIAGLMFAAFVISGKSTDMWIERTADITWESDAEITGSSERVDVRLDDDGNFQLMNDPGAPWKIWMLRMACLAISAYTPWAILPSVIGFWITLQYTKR
Target sequence (P06935 1502-1679 limits assumed): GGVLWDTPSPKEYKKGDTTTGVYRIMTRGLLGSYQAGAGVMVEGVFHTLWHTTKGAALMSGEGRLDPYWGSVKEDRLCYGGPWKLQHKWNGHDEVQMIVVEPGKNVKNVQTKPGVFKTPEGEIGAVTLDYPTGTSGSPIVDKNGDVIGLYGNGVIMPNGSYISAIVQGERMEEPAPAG
M1 ag = M1 muscarinic receptor agonists, primary screen, CHO-M1 cells, Fluo-4 calcium, agonist mode. Fluo-4 calcium fluorescence; stronger effect = higher value. B-score at 10 µM. 3% of 64,000 active;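 active means fluorescence rise, raw or as B-score row- and column-corrected plate score, outside the 99.7% band of its plate's samples, either direction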
BAP1 block = inhibitors of BAP1 deubiquitinase, primary screen, biochemical, Ub-AMC fluorescence, kinetic; recombinant BAP1, Ub-AMC hydrolysis fluorescence kinetic; stronger effect = lower value; calls only at 20 µM; 0.48% of 72,000 active; AID 436, 2006;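 active means activity remaining at or below 50% of control, provided the compound also passes the data quality filters; inactive means the rest, including low values that fail the filters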;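 further: 100% = DMSO wells rate and 0% = substrate alone blank rate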
M1 antagonist = antagonists of rat M1 muscarinic receptor; Muscarinic acetylcholine receptor M1 (Rattus norvegicus), P08482; CHO-M1 cells, Fluo-4 calcium, ACh EC80 antagonist mode; stronger effect = lower value; B-score at 10 µM; 3.4% of 64,000 active; AID 628, 2007;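 active means calcium fluorescence response, raw or row-and-column corrected B-score, differing from the plate sample mean either way at a set confidence level, mostly lower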
A340 absorber = compound light absorbance at 340 nm, profiling panel, artefact control, biochemical, MLSMR library, data from PS, PMK, MK assays | 65,000 tested, under 10 active | compound absorbance at 340 nm, fold over control | fold change at 10 µM;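 active means at 10 µM dose, initial 340 nm absorbance at least 2 fold that of control wells; inactive means change under 2 fold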;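 further: initial absorbance extrapolated from kinetic A340 decline of NADH oxidation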
Autofluor 339 = intrinsic fluorescence of library compounds, ex339/em460 – biochemical, MLSMR library, data from DPM-DC assay, artefact control, profiling panel; compound autofluorescence, ex339/em460 nm, NADH buffer; stronger effect = higher value; 1 = no-compound wells, NADH background; fluorescence fold increase at 10 µM; 5.5% of 65,000 active;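 active means at 10 µM, mean starting fluorescence two-fold or more over control wells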;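 further: signal is the first read of a kinetic run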
M1 antag conf = rat M1 muscarinic receptor antagonists, confirmation, CHO cells, Fluo-4 calcium, duplicate. calcium response (max-min fluorescence) at 10 µM. ACh EC80 antagonism; stronger effect = lower value. AID 677, 2007. 43% of 1,700 active. shares compounds with M1 antagonist;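 active means calcium response below the same-plate mean of wells given acetylcholine alone at its 80%-effect dose, minus 3 SD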;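 further: raw fluorescence intensity difference in arbitrary instrument units and not normalized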
mGluR4 antag = human mGluR4 response to M1 antagonist hits, M1 allosteric modulator project, cell-based, antagonist mode, secondary assay 1 | shares compounds with M1 antagonist | CHO-mGluR4 calcium flux, Fluo-4 fluorescence, glutamate EC80; stronger effect = lower value | fluorescence response (max-min) at 10 µM | 0.9% of 1,700 active | AID 678, 2007;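 active means fluorescence response below the plate's average for near-maximal glutamate wells, less 3 SD of those wells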;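 further: raw unnormalized fluorescence span taken in the window right after glutamate addition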
The depositor's hits bear a star; i = inactive; x = no result shown.

SMILES | WNV protease inh | M1 ag | BAP1 block | M1 antagonist | A340 absorber | Autofluor 339 | M1 antag conf | mGluR4 antag
O=C1c2ccccc2-c2onc3ccc(Sc4ccccc4)c1c23 | x | x | i | x | x | x | x | x
O=C(Nc1cccc(Cl)c1)NC1CCCCC1 | -0.75 | -1.8 | i | -2.2* | 1 | 1 | 630 | 223
COc1ccc(N2C(=O)CSC23C(=O)N2CCCc4cccc3c42)cc1 (stereo not given) | 0.86 | -0.23 | i | -17* | 1 | 1.1 | 28* | 212
CCCCn1c(CNC(=O)CCC)nc2ccccc21 | -0.62 | 1.2 | i | -0.0073 | 0.99 | 1.1 | x | x
O=C1c2ccccc2C(=O)c2cc(F)ccc21 | x | x | i | x | x | x | x | x
O=S(=O)(c1ccc(OCC(O)CN2CCc3ccccc3C2)cc1)N1CCOCC1 (stereo not given) | -0.57 | 0.62 | i | -3.7* | 0.99 | 1.1 | 422* | 252
Cc1cc(O)c(/C=N/c2ccccn2)c(=O)o1 | 0.6 | -0.81 | x | 0.57 | 1 | 1 | x | x
Cc1ccc(-c2ccc(CCC(=O)O)n2CC(=O)O)cc1 | -0.78 | -0.78 | x | -0.0015 | 1 | 1.1 | x | x
Cc1ccc(C)c(N2CCN(S(=O)(=O)c3ccc4c(c3)OCCO4)CC2)c1 | 0.05 | -0.13 | i | -1* | 1 | 1.1 | 641 | 235
O=S(=O)(Nc1nc2ccccc2[nH]1)c1ccccc1 | -0.25 | 0.01 | i | -5.1* | 1.1 | 1.1 | 394* | 246
O=C(Nc1cccc(-c2cn3ccsc3n2)c1)c1ccccc1 | -0.98 | 0.47 | i | -0.73 | 1 | 1.1 | x | x
O=C(NC1CCN(Cc2ccccc2)CC1)C1CCCN(c2nnc(-n3cccc3)s2)C1 (stereo not given) | -0.43 | -0.65 | i | -3.3* | 1.1 | 1.1 | 260* | 194
CCCC(=O)N1CCN(c2ccc(C(=O)CC)cc2F)CC1 | x | x | i | x | x | x | x | x
COc1ccc(CCNC(=O)CSC2=Nc3ccccc3C3=NC(C(C)C)C(=O)N23)cc1OC (stereo not given) | 0.92 | -1.4 | i | -3.5* | 1.1 | 1.1 | 565 | 228
Cc1cc(I)ccc1NC(=O)c1cccc(CSc2nncn2C)c1 | x | x | i | x | x | x | x | x
Cc1ccccc1NC(=O)C(c1ccc([N+](=O)[O-])cc1)N1CCOCC1 (stereo not given) | x | x | i | x | x | x | x | x
O=C(NC1CCCCC1)c1noc2c1CCCCC2 | -0.84 | 0.22 | i | -1.9* | 1 | 0.75 | 598 | 266
CCn1c(SCC(N)=O)nnc1-c1cc2c(C)nn(-c3ccccc3)c2s1 | -0.01 | 0.75 | i | -2.7* | 1 | 1.1 | 489 | 160*
Cc1ccc(N2C(=O)C(Cl)=C(Nc3c(C)n(C)n(-c4ccccc4)c3=O)C2=O)cc1 | -0.93 | 0.098 | i | -5.7* | 0.96 | 1.1 | 133* | 265
Cc1sc2ncnc(NCC(c3ccco3)N(C)C)c2c1C (stereo not given) | -0.24 | -0.81 | i | -21* | 1.1 | 1.1 | 582 | 245
COC(=O)c1ccc(C2c3c(n[nH]c3C)C(=O)N2c2ccc(C)cc2)cc1 (stereo not given) | 1.1 | -0.52 | i | -1* | 1.1 | 1.1 | 450* | 206
COc1ccc(C2CC(C(F)(F)F)n3ncc(C(=O)O)c3N2)cc1OC (stereo not given) | -0.52 | -0.15 | i | -3.1* | 1 | 1.2 | 627 | 246
O=C(NC1CCN(Cc2ccccc2)CC1)C1CCN(c2nnc(-n3cccc3)s2)CC1 | -0.57 | -0.65 | i | -1.3* | 1.1 | 1.1 | 278* | 241
COc1cc(NS(=O)(=O)c2ccc(NC(=O)c3ccc(OC)c(OC)c3)cc2)ncn1 | x | x | i | x | x | x | x | x
CCN(CC(=O)NC1CCCCC1)S(=O)(=O)c1ccc(Cl)cc1 | 0.71 | -0.44 | i | -3.2* | 1 | 1.1 | 680 | 228
SMILES | WNV protease inh | M1 ag | BAP1 block | M1 antagonist | A340 absorber | Autofluor 339 | M1 antag conf | mGluR4 antag
CN(Cc1ccccc1)Cc1nc2c(c(=O)n(C)c(=O)n2C)n1Cc1ccc(F)cc1 | 0.73 | 0.3 | i | -2.6* | 1 | 1.1 | 657 | 223
COc1ccc(C(=O)CSc2nnc(Cn3cnc4ccccc43)o2)cc1 | 0.96 | 2 | i | -2.2* | 1.1 | 1.1 | 532* | 253
CCC(=O)Nc1ccc(N2CCN(Cc3ccccc3F)CC2)cc1 | -0.42 | 0.55 | x | -2.6* | 1 | 1.1 | 630 | 226
CCOc1ccc(C=Nc2ccccc2Sc2c(C)n[nH]c2C)cc1 | x | x | i | x | x | x | x | x
CSc1nc(N(CCO)CCO)c2sc3nc(-c4ccco4)c4c(c3c2n1)CCC4 | -0.19 | -0.89 | x | -3.9* | 1.1 | 2.3* | 524 | 273
CC(C)(C)c1ccc(OCC(O)CS(=O)(=O)c2ccccn2)cc1 (stereo not given) | -0.79 | -0.43 | i | -1.8* | 1 | 1 | 660 | 262
CCCOc1ccc(OC(=O)c2cccc(C(=O)OC)n2)cc1 | x | x | i | x | x | x | x | x
Cc1cccc(Nc2ccccc2C(=O)OCC(=O)N2CCOCC2)c1C | -1.4 | 1 | i | -4.2* | 1 | 1.2 | 531 | 205
Cc1cccc(NC(=O)c2cc(=O)c3ccccc3o2)c1C | x | x | i | x | x | x | x | x
CCN1CCc2nc(SCC(=O)Nc3ccc(OC)cc3)c(C#N)cc2C1 | -1.2 | -0.046 | i | -0.73* | 0.98 | 1.1 | 511 | 219
CN(C)S(=O)(=O)c1cccc(C(=O)Nc2ccc(Cl)cn2)c1 | -0.92 | -0.095 | i | -3* | 1.1 | 1.1 | 683 | 175
Cc1ccc(Cn2nnc3c(=O)[nH]c(C4CCN(C(=O)c5cccs5)CC4)nc32)cc1 | -0.24 | -0.45 | i | 0.39 | 1 | 1.1 | x | x
O=C(NCc1cccnc1)NC1(C(F)(F)F)Oc2ccc(Cl)cc2O1 (stereo not given) | -0.36 | -0.1 | i | -1.6* | 1 | 1.1 | 410* | 246
CNS(=O)(=O)c1cccc(C(=O)OCC(=O)c2cc(C)n(-c3ccc4c(c3)OCO4)c2C)c1 | -0.36 | -0.9 | i | -2.3* | 0.99 | 1 | 483 | 164*
Cc1cc(OCC(O)CN2CCN(c3ccc(F)cc3)CC2)cc(C)c1Cl (stereo not given) | x | x | i | x | x | x | x | x

High-throughput results as filed in PubChem BioAssay.
